Key:
Assay in all cases: SPOT peptide array binding signal intensity (averaged, normalized) (arbitrary units (background-subtracted, floor 0; scale differs between SH3 domains)); higher = stronger binding of the SH3 domain to the peptide
SpBzz1-D2 = target: SpBzz1-D2
In short: (§1)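 Spot intensities were captured after detection with anti-GST antibody, an HRP-linked anti-mouse secondary and luminol, and quantified with Genespotter. The probes were GST-fused SH3 domains from four yeast species, produced in E. coli BL21(DE3), purified on glutathione Sepharose and incubated at 10 μg/ml overnight at 4°C on cellulose-bound synthetic 15-mer peptides with cysteines replaced by serines. Binding signal is the normalized, background-subtracted spot intensity averaged over replicates, and its arbitrary units differ between domains.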

SpCyk3 = target: SpCyk3
In short: as §1

SpHof1 = target: SpHof1
In short: as §1

SpHof1-2 = target: SpHof1-2
In short: as §1

SpHof1-3 = target: SpHof1-3
In short: as §1

SpHse1 = target: SpHse1
In short: as §1

SpLsb1 = target: SpLsb1
In short: as §1

SpLsb4 = target: SpLsb4
In short: as §1

SpMyo1 = target: SpMyo1
In short: as §1

SpNbp2 = target: SpNbp2
In short: as §1

SpPex13 = target: SpPex13
In short: as §1

SpRvs167 = target: SpRvs167
In short: as §1

SpSla1-D1-D2 = target: SpSla1-D1-D2
In short: as §1

SpSla1-D3 = target: SpSla1-D3
In short: as §1

AgAbp1 = target: AgAbp1
In short: as §1

AgBbc1 = target: AgBbc1
In short: as §1

AgBem1-D1 = target: AgBem1-D1
In short: as §1

AgBzz1-D1 = target: AgBzz1-D1
In short: as §1

AgBzz1-D2 = target: AgBzz1-D2
In short: as §1

AgCyk3 = target: AgCyk3
In short: as §1

AgFus1 = target: AgFus1
In short: as §1

AgHof1 = target: AgHof1
In short: as §1

AgHse1 = target: AgHse1
In short: as §1

AgLsb1 = target: AgLsb1
In short: as §1

AgLsb4 = target: AgLsb4
In short: as §1

AgMyo5 = target: AgMyo5
In short: as §1

AgNbp2 = target: AgNbp2
In short: as §1

AgRvs167 = target: AgRvs167
In short: as §1

AgSho1 = target: AgSho1
In short: as §1

AgSla1-D1-D2 = target: AgSla1-D1-D2
In short: as §1

AgSla1-D3 = target: AgSla1-D3
In short: as §1

CaAbp1-D1 = target: CaAbp1-D1
In short: as §1

CaAbp1-D2 = target: CaAbp1-D2
In short: as §1

CaBbc1 = target: CaBbc1
In short: as §1

CaBem1-D1 = target: CaBem1-D1
In short: as §1

CaBzz1-D1 = target: CaBzz1-D1
In short: as §1

CaBzz1-D2 = target: CaBzz1-D2
In short: as §1

CaCyk3 = target: CaCyk3
In short: as §1

CaFus1 = target: CaFus1
In short: as §1

CaHof1 = target: CaHof1
In short: as §1

CaHse1 = target: CaHse1
In short: as §1

CaLsb1 = target: CaLsb1
In short: as §1

CaLsb4 = target: CaLsb4
In short: as §1

CaMyo5 = target: CaMyo5
In short: as §1

CaNbp2 = target: CaNbp2
In short: as §1

CaRvs167 = target: CaRvs167
In short: as §1

CaRvs167-3 = target: CaRvs167-3
In short: as §1

CaSho1 = target: CaSho1
In short: as §1

CaSla1-D1-D2 = target: CaSla1-D1-D2
In short: as §1

CaSla1-D3 = target: CaSla1-D3
In short: as §1

ScAbp1 = target: ScAbp1
In short: as §1

ScBbc1 = target: ScBbc1
In short: as §1

ScBem1-D1 = target: ScBem1-D1
In short: as §1

ScBzz1-D1 = target: ScBzz1-D1
In short: as §1

ScBzz1-D2 = target: ScBzz1-D2
In short: as §1

ScCyk3 = target: ScCyk3
In short: as §1

ScFus1 = target: ScFus1
In short: as §1

ScHof1 = target: ScHof1
In short: as §1

ScHse1 = target: ScHse1
In short: as §1

ScLsb1 = target: ScLsb1
In short: as §1

ScLsb2 = target: ScLsb2
In short: as §1

ScLsb3 = target: ScLsb3
In short: as §1

ScLsb4 = target: ScLsb4
In short: as §1

ScMyo3 = target: ScMyo3
In short: as §1

ScMyo5 = target: ScMyo5
In short: as §1

ScNbp2 = target: ScNbp2
In short: as §1

ScPex13 = target: ScPex13
In short: as §1

ScRvs167 = target: ScRvs167
In short: as §1

ScSho1 = target: ScSho1
In short: as §1

ScSla1-D1-D2 = target: ScSla1-D1-D2
In short: as §1

ScSla1-D3 = target: ScSla1-D3
In short: as §1

SpAbp1-D1 = target: SpAbp1-D1
In short: as §1

SpBbc1 = target: SpBbc1
In short: as §1

SpBzz1-D1 = target: SpBzz1-D1
In short: as §1

## LKRITSPPLPPRADS
SpBzz1-D2
  SPOT peptide array binding signal intensity: 1.75
SpCyk3
  SPOT peptide array binding signal intensity: 3
SpHof1
  SPOT peptide array binding signal intensity: 168
SpHof1-2
  SPOT peptide array binding signal intensity: 17.2
SpHof1-3
  SPOT peptide array binding signal intensity: 140
SpHse1
  SPOT peptide array binding signal intensity: 47.5
SpLsb1
  SPOT peptide array binding signal intensity: 1600
SpLsb4
  SPOT peptide array binding signal intensity: 4790
SpMyo1
  SPOT peptide array binding signal intensity: 102
SpNbp2
  SPOT peptide array binding signal intensity: ≤ 0
SpPex13
  SPOT peptide array binding signal intensity: ≤ 0
SpRvs167
  SPOT peptide array binding signal intensity: 3150
SpSla1-D1-D2
  SPOT peptide array binding signal intensity: 1
SpSla1-D3
  SPOT peptide array binding signal intensity: 1.5

## NRPAIRIPSLKKPAL
AgAbp1
  SPOT peptide array binding signal intensity: 20
AgBbc1
  SPOT peptide array binding signal intensity: 12.5
AgBem1-D1
  SPOT peptide array binding signal intensity: 54.5
AgBzz1-D1
  SPOT peptide array binding signal intensity: 16
AgBzz1-D2
  SPOT peptide array binding signal intensity: 7
AgCyk3
  SPOT peptide array binding signal intensity: 2
AgFus1
  SPOT peptide array binding signal intensity: 226
AgHof1
  SPOT peptide array binding signal intensity: 111
AgHse1
  SPOT peptide array binding signal intensity: 800
AgLsb1
  SPOT peptide array binding signal intensity: 361
AgLsb4
  SPOT peptide array binding signal intensity: 18.5
AgMyo5
  SPOT peptide array binding signal intensity: 0.5
AgNbp2
  SPOT peptide array binding signal intensity: 114
AgRvs167
  SPOT peptide array binding signal intensity: 1.33
AgSho1
  SPOT peptide array binding signal intensity: 21.5
AgSla1-D1-D2
  SPOT peptide array binding signal intensity: 24
AgSla1-D3
  SPOT peptide array binding signal intensity: 5.5
CaAbp1-D1
  SPOT peptide array binding signal intensity: 191
CaAbp1-D2
  SPOT peptide array binding signal intensity: 44
CaBbc1
  SPOT peptide array binding signal intensity: 122
CaBem1-D1
  SPOT peptide array binding signal intensity: 41
CaBzz1-D1
  SPOT peptide array binding signal intensity: 25.5
CaBzz1-D2
  SPOT peptide array binding signal intensity: 21.8
CaCyk3
  SPOT peptide array binding signal intensity: 7
CaFus1
  SPOT peptide array binding signal intensity: 765
CaHof1
  SPOT peptide array binding signal intensity: ≤ 0
CaHse1
  SPOT peptide array binding signal intensity: 27
CaLsb1
  SPOT peptide array binding signal intensity: 2.5
CaLsb4
  SPOT peptide array binding signal intensity: 10.5
CaMyo5
  SPOT peptide array binding signal intensity: 2.75

## AERNYAPRLPRRETS
AgAbp1
  SPOT peptide array binding signal intensity: 20
AgBbc1
  SPOT peptide array binding signal intensity: 69.8
AgBem1-D1
  SPOT peptide array binding signal intensity: 44.8
AgBzz1-D1
  SPOT peptide array binding signal intensity: 77
AgBzz1-D2
  SPOT peptide array binding signal intensity: 128
AgCyk3
  SPOT peptide array binding signal intensity: 1
AgFus1
  SPOT peptide array binding signal intensity: 3.25
AgHof1
  SPOT peptide array binding signal intensity: 124
AgHse1
  SPOT peptide array binding signal intensity: 87.5
AgLsb1
  SPOT peptide array binding signal intensity: 289
AgLsb4
  SPOT peptide array binding signal intensity: 3440
AgMyo5
  SPOT peptide array binding signal intensity: ≤ 0
AgNbp2
  SPOT peptide array binding signal intensity: 128
AgRvs167
  SPOT peptide array binding signal intensity: 340
AgSho1
  SPOT peptide array binding signal intensity: ≤ 0
AgSla1-D1-D2
  SPOT peptide array binding signal intensity: 1.5
AgSla1-D3
  SPOT peptide array binding signal intensity: ≤ 0
CaAbp1-D1
  SPOT peptide array binding signal intensity: 84
CaAbp1-D2
  SPOT peptide array binding signal intensity: 61
CaBbc1
  SPOT peptide array binding signal intensity: 454
CaBem1-D1
  SPOT peptide array binding signal intensity: 25.5
CaBzz1-D1
  SPOT peptide array binding signal intensity: 171
CaBzz1-D2
  SPOT peptide array binding signal intensity: 62.6
CaCyk3
  SPOT peptide array binding signal intensity: 9
CaFus1
  SPOT peptide array binding signal intensity: 23.8
CaHof1
  SPOT peptide array binding signal intensity: 7.5
CaHse1
  SPOT peptide array binding signal intensity: 222
CaLsb1
  SPOT peptide array binding signal intensity: 4.75
CaLsb4
  SPOT peptide array binding signal intensity: 4670
CaMyo5
  SPOT peptide array binding signal intensity: 5.5
CaNbp2
  SPOT peptide array binding signal intensity: 52.5
CaRvs167
  SPOT peptide array binding signal intensity: 1200
CaRvs167-3
  SPOT peptide array binding signal intensity: ≤ 0
CaSho1
  SPOT peptide array binding signal intensity: 22.5
CaSla1-D1-D2
  SPOT peptide array binding signal intensity: 19
CaSla1-D3
  SPOT peptide array binding signal intensity: 0.75
ScAbp1
  SPOT peptide array binding signal intensity: 27.8
ScBbc1
  SPOT peptide array binding signal intensity: 22.4
ScBem1-D1
  SPOT peptide array binding signal intensity: 6
ScBzz1-D1
  SPOT peptide array binding signal intensity: 56.8
ScBzz1-D2
  SPOT peptide array binding signal intensity: 73.8
ScCyk3
  SPOT peptide array binding signal intensity: 2.25
ScFus1
  SPOT peptide array binding signal intensity: ≤ 0
ScHof1
  SPOT peptide array binding signal intensity: 17.1
ScHse1
  SPOT peptide array binding signal intensity: 42
ScLsb1
  SPOT peptide array binding signal intensity: 184
ScLsb2
  SPOT peptide array binding signal intensity: 158
ScLsb3
  SPOT peptide array binding signal intensity: 6160
ScLsb4
  SPOT peptide array binding signal intensity: 3130
ScMyo3
  SPOT peptide array binding signal intensity: 0.75
ScMyo5
  SPOT peptide array binding signal intensity: ≤ 0
ScNbp2
  SPOT peptide array binding signal intensity: 283
ScPex13
  SPOT peptide array binding signal intensity: 252
ScRvs167
  SPOT peptide array binding signal intensity: 2200
ScSho1
  SPOT peptide array binding signal intensity: 268
ScSla1-D1-D2
  SPOT peptide array binding signal intensity: 206
ScSla1-D3
  SPOT peptide array binding signal intensity: 13
SpAbp1-D1
  SPOT peptide array binding signal intensity: 50.5
SpBbc1
  SPOT peptide array binding signal intensity: 7.25
SpBzz1-D1
  SPOT peptide array binding signal intensity: 332
SpBzz1-D2
  SPOT peptide array binding signal intensity: 4.5
SpCyk3
  SPOT peptide array binding signal intensity: 2
SpHof1
  SPOT peptide array binding signal intensity: 49.2
SpHof1-2
  SPOT peptide array binding signal intensity: 10.2
SpHof1-3
  SPOT peptide array binding signal intensity: 197
SpHse1
  SPOT peptide array binding signal intensity: 85.5
SpLsb1
  SPOT peptide array binding signal intensity: 177
SpLsb4
  SPOT peptide array binding signal intensity: 3100
SpMyo1
  SPOT peptide array binding signal intensity: 11.5
SpNbp2
  SPOT peptide array binding signal intensity: ≤ 0
SpPex13
  SPOT peptide array binding signal intensity: 3.5
SpRvs167
  SPOT peptide array binding signal intensity: 1930
SpSla1-D1-D2
  SPOT peptide array binding signal intensity: ≤ 0
SpSla1-D3
  SPOT peptide array binding signal intensity: ≤ 0

— the supplement of paper PMC4466140
